Laboratory results from PubChem BioAssay (Tox21).
“And” between values parts separate entries of the source, which are not always exact repeats. Identical values can stand only once. Results filed as inconclusive are left out. Where a call stands in place of a potency, no number is given. Some structures have more than one record in an assay (separate samples or runs), and their calls can disagree. The source made the active and inactive calls. Unless noted, calls come from the whole dose curve; as a rule, active = well fitted curve in the direction sought with a large enough effect in the repeat runs; inconclusive = weak or mixed curves; inactive = no such curve, though single readings can be large; an effect the other way counts as inactive or inconclusive.

Tests used:
[1] = qHTS assay for small molecule agonists of the p53 signaling pathway (AID 651631; calls by dose curve; note: nearly all actives have a fitted effect of over 15% in size; note: potency is the fitted concentration of half-maximal effect)
Method in brief: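 Readout was fluorescence from the LiveBLAzer FRET substrate, applied for 2 h at room temperature after 16 h compound exposure at 37 °C. Cells were the p53RE-bla HCT-116 line, with beta-lactamase driven by p53 response elements.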

[2] = qHTS assay for small molecules that induce genotoxicity in human embryonic kidney cells expressing luciferase-tagged ATAD5 (AID 651632); note: nearly all actives have a fitted effect of over 15% in size
Method in brief: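 HEK293T cells carrying a luciferase reporter tagged to ATAD5 were exposed to compound or DMSO vehicle for 16 hr at 37C, 5% CO2. Amplite was added, and after 30 min at room temperature luciferase activity was read as a marker of ATAD5 induction.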

[3] = qHTS assay for small molecule agonists of the p53 signaling pathway - cell viability (AID 651633; calls by dose curve; note: nearly all actives have a fitted effect of over 30% in size; note: potency is the fitted concentration of half-maximal effect)
Method in brief: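 p53RE-bla cells, seeded at 4,000 per well and rested 5 h at 37 C/5% CO2, received compounds in DMSO for 16 h at 37 C. CellTiter-Glo was then added, and luminescence was read after 30 min at room temperature to gauge cytotoxicity.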

[4] = qHTS assay for small molecules that induce genotoxicity in human embryonic kidney cells expressing luciferase-tagged ATAD5 - cell viability (AID 651634; calls by dose curve; note: nearly all actives have a fitted effect of over 25% in size; note: potency is the fitted concentration of half-maximal effect)
Method in brief: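 HEK293T cells expressing luciferase-tagged ATAD5 were exposed to compound or DMSO for 15.5 hr at 37C, 5% CO2. Viability was then read as live-cell protease activity by CellTiter-Fluor fluorescence after 30 min at 37C.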

[5] = qHTS assay for small molecule disruptors of the mitochondrial membrane potential - cell viability (AID 720634; calls by dose curve; note: nearly all actives have a fitted effect of over 20% in size; note: potency is the fitted concentration of half-maximal effect)
Method in brief: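 HepG2 cells seeded overnight at 37 C, then exposed to compound or DMSO for 1 hr at 37 C, 5% CO2. m-MPI dye added, then CellTiter-Glo for 30 min at room temperature; viability read as ATP luminescence.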

[6] = qHTS assay for small molecule disruptors of the mitochondrial membrane potential (AID 720635); note: potency is the fitted concentration of half-maximal effect
Method in brief: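 HepG2 cells (2,000/well) attached overnight at 37C, then took compound for 1 hr at 37C, 5% CO2. Mito-MPS dye was added for 30 min; fluorescence was read at 490/535 nm (monomers) and 540/590 nm (aggregates).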

[7] = qHTS assay to test for compound auto fluorescence at 590 nm (red) in HepG2 cells (AID 720674)
Method in brief: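 Intrinsic compound fluorescence in the red window (Ex/Em 540/590 nm) is measured in attached HepG2 cells exposed for 1 hr, DMSO vehicle as baseline, benchmarked to Rose Bengal sodium.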

[8] = qHTS assay to test for compound auto fluorescence at 535 nm (green) in HepG2 cells (AID 720675)
[9] = qHTS assay to test for compound auto fluorescence at 460 nm (blue) in HEK293 cells (AID 720678)
Method in brief: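 HEK293, 2,000 cells/well, 10% dialyzed FBS; attach 4-5 hr 37C; pin compound or DMSO; o/n 37C/5% CO2; fluorescence 405/460 nm; triamterene-equivalent units.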

[10] = qHTS assay to test for compound auto fluorescence at 590 nm (red) in HEK293 cells (AID 720679)
Method in brief: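 Intensity at 540nm excitation and 590nm emission is reported as Rose Bengal sodium-equivalent autofluorescence. Measurements followed overnight exposure (37C, 5% CO2) of HEK293 cells, 2,000 per well, to 23 nL compound.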

SMILES | Potency [1] | outcome [2] | Potency [3] | Potency [4] | Potency [5] | Potency [6] | outcome [7] | outcome [8] | outcome [9] | outcome [10]
OCCOc1ccccc1 | inactive | inactive | inactive | inactive | inactive | inactive | inactive | inactive | inactive | inactive
Nc1ccccc1 | inactive | inactive | inactive | inactive | inactive | inactive | inactive | inactive | inactive | inactive
CCCC[n+]1cccc(C)c1 | inactive | inactive | inactive | inactive | inactive | inactive | inactive | inactive | inactive | inactive
Nc1ccc(Cl)cc1 |  | inactive | inactive | inactive | inactive | inactive | inactive | inactive | inactive | inactive
CCC(=O)C(CC(C)N(C)C)(c1ccccc1)c1ccccc1 (centres undefined) | inactive | inactive | inactive | inactive | inactive | inactive | inactive | inactive | inactive | inactive
CCCCCC[n+]1ccccc1 |  | inactive | inactive | inactive | inactive | 61.7 µM (active) and inactive | inactive | inactive | inactive | inactive
CCCC[N+]1(C)CCCC1 | inactive | inactive | inactive | inactive | inactive | inactive | inactive | inactive | inactive | inactive
CC(=O)[O][Hg][c]1ccccc1 | 596 nM (active) and 762 nM (active) and 1.22 µM (active) | inactive | 473 nM (active) and 382 nM (active) and 386 nM (active) | 1.68 µM (active) and 606 nM (active) and 1.37 µM (active) | 5.31 µM (active) and 1.21 µM (active) and 2.43 µM (active) | 4.73 µM (active) and 1.08 µM (active) and 1.93 µM (active) | inactive | inactive | inactive | inactive
N#CS | inactive |  | inactive | inactive | inactive | inactive | inactive | inactive | inactive | inactive
C[C@]12CCC(=O)C=C1CC[C@@H]1[C@@H]2CC[C@]2(C)C(=O)CC[C@@H]12 | inactive | inactive | inactive | inactive | inactive | inactive | inactive | inactive | inactive | inactive
Oc1ccccc1-c1ccccc1 | inactive | inactive | inactive | inactive | inactive | 21.7 µM (active) [middle of 4 runs] | inactive | inactive | inactive | inactive
O=[N+]([O-])c1ccccc1O | inactive | inactive | inactive | inactive | inactive | inactive | inactive | inactive | inactive | inactive
CCCCCCCCCCCCCC[P+](CCCCCC)(CCCCCC)CCCCCC |  | inactive | 15.4 µM (active) and 19.5 µM (active) and inactive | 27.4 µM (active) and 24.5 µM (active) | 30.8 µM (active) and 24.5 µM (active) and 1.72 µM (active) | 434 nM (active) and 616 nM (active) and 273 nM (active) | inactive | inactive | inactive | inactive
CCNc1nc(Cl)nc(NCC)n1 | inactive | inactive | inactive | inactive | inactive | inactive | inactive | inactive | inactive | inactive
C[N+](C)(C)Cc1ccccc1 |  | inactive | inactive | inactive | inactive | inactive | inactive | inactive | inactive | inactive
Cc1cc(Cl)ccc1OCC(=O)O | inactive | inactive | inactive | inactive | inactive | inactive | inactive | inactive | inactive | inactive
O=C(O)C(Cl)(Cl)Cl | inactive | inactive | inactive | inactive | inactive | inactive | inactive | inactive | inactive | inactive
COCC(=O)N(c1c(C)cccc1C)C(C)C(=O)OC (centres undefined) | inactive | inactive | inactive | inactive | inactive | inactive | inactive | inactive | inactive | inactive
CCCCCCCCCCCCCCCCn1cc[n+](C)c1 | inactive | inactive | 27.9 µM (active) and 69.2 µM (active) and 30.7 µM (active) |  |  | 17.6 µM (active) and inactive and 17.4 µM (active) | inactive | inactive | inactive | inactive
CCOP(=S)(OCC)Oc1ccc2c(C)c(Cl)c(=O)oc2c1 | inactive |  | inactive | inactive | inactive and 24.3 µM (active) | 19.5 µM (active) and 61.1 µM (active) | inactive | inactive | inactive | inactive
O=C(O)CC(O)(CC(=O)O)C(=O)O | inactive | inactive | inactive | inactive | inactive | inactive | inactive | inactive | inactive | inactive

SMILES | Potency [1] | outcome [2] | Potency [3] | Potency [4] | Potency [5] | Potency [6] | outcome [7] | outcome [8] | outcome [9] | outcome [10]
Nc1ccc(-c2ccc(N)c(Cl)c2)cc1Cl | 9.74 µM (active) and 12.8 µM (active) and 21.7 µM (active) | inactive | 54.8 µM (active) and inactive | 54.8 µM (active) and 57 µM (active) and 54.5 µM (active) | 27.4 µM (active) and 50.8 µM (active) and 34.4 µM (active) | 5.48 µM (active) and 16.1 µM (active) and 8.63 µM (active) | inactive | inactive | inactive | inactive
COc1ccc(N)cc1 | inactive | inactive | inactive | inactive | inactive | inactive | inactive | inactive | inactive | inactive
COP(=O)(OC)C(O)C(Cl)(Cl)Cl (centres undefined) | inactive | inactive | inactive | inactive | inactive | inactive | inactive | inactive | inactive | inactive
O=C(O)c1nc(Cl)ccc1Cl | inactive | inactive | inactive | inactive | inactive | inactive | inactive | inactive | inactive | inactive
C1CCC(NC2CCCCC2)CC1 | inactive | inactive | inactive | inactive | inactive | inactive | inactive | inactive | inactive | inactive
O=C(O)COc1ccc(Cl)cc1Cl | inactive |  | inactive | inactive | inactive | inactive | inactive | inactive | inactive | inactive
O=P1(N(CCCl)CCCl)NCCCO1 (centres undefined) | inactive | inactive | inactive | inactive | inactive | inactive | inactive | inactive | inactive | inactive
CCn1cc[n+](C)c1C |  | inactive | inactive | inactive | inactive | inactive | inactive | inactive | inactive | inactive
Nc1ccc(-c2ccc(N)cc2)cc1 | inactive | inactive | inactive | inactive | inactive |  | inactive | inactive | inactive | inactive
CNC | inactive |  | inactive |  | inactive | inactive | inactive | inactive | inactive | inactive
Cc1cc(-c2ccc(N)c(C)c2)ccc1N | inactive | inactive | inactive | inactive | inactive | inactive | inactive | inactive | inactive | inactive
CCCCCCCCCCn1cc[n+](C)c1 |  | inactive | inactive | inactive | inactive |  | inactive | inactive | inactive | inactive
CN(C)[C@@H]1C(=O)C(C(N)=O)=C(O)[C@@]2(O)C(=O)C3=C(O)c4c(O)cccc4[C@@](C)(O)[C@H]3[C@H](O)[C@@H]12 |  |  |  | inactive | inactive | inactive and 34.4 µM (active) | inactive | inactive | inactive | inactive
Cc1cc(Cl)ccc1N |  | inactive | inactive | inactive | inactive | inactive | inactive | inactive | inactive | inactive
O=C(O)C(Cl)Cl |  | inactive | inactive | inactive | inactive | inactive | inactive | inactive | inactive | inactive
CC[n+]1ccccc1 |  | inactive | inactive | inactive | inactive | inactive | inactive | inactive | inactive | inactive
O=C(O)CCl |  |  | inactive | inactive | inactive | inactive | inactive | inactive | inactive | inactive
O=c1nc(O)n(Cl)c(=O)n1Cl |  | inactive |  | inactive | inactive | inactive | inactive | inactive | inactive | inactive
CCCCn1cc[n+](C)c1 |  |  |  | inactive | inactive | inactive | inactive | inactive | inactive | inactive
CCCCCCn1cc[n+](C)c1 |  | inactive | inactive | inactive | inactive | 11 µM (active) and 24.5 µM (active) and 22.2 µM (active) | inactive | inactive | inactive | inactive
O=c1[nH]c(=O)n(Cl)c(=O)n1Cl |  | inactive |  | inactive | inactive | inactive | inactive | inactive | inactive | inactive
